# High-throughput results: PubChem BioAssay, National Center for Advancing Translational Sciences (NCATS)
# Tau ThT inhib: qHTS for Inhibitors of Tau Fibril Formation, Thioflavin T Binding; Microtubule-associated protein tau (Homo sapiens), P10636; recombinant tau K18 P301L, heparin-induced fibrillization, ThT fluorescence; Potency, µM (series often up to 57.4 µM), usual class: inhibitors; 2.1% of 270,000 active; AID 1460, 2008; also: nearly all actives have a fitted effect of over 55% in size
# Target sequence (P10636 561-689 P618L limits assumed): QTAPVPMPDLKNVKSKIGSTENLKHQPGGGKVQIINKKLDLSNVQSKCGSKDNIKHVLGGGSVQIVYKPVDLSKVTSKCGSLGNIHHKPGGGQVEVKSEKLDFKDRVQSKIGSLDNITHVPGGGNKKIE
#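 Recombinant human tau K18 fragment […] carrying P301L, 15 uM unlabeled plus 0.24 uM Alexa 594-labeled, was fibrillized with 20 uM heparin in 100 mM sodium acetate pH 7 for 6 hr at 37 C; 30 uM ThT fluorescence read after 1 hr.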
# G9a block: qHTS Assay for Inhibitors of Histone Lysine Methyltransferase G9a | Histone-lysine N-methyltransferase EHMT2 (Homo sapiens), Q96KQ7 | 8.8% of 350,000 active | G9a H3K9 monomethylation, AlphaScreen, 2 h | Potency, µM (highest dose often 102 µM), hits mostly inhibitors | AID 504332, 2011; also: nearly all actives have a fitted effect of over 75% in size
# Target sequence (Q96KQ7 913-1193 limits assumed): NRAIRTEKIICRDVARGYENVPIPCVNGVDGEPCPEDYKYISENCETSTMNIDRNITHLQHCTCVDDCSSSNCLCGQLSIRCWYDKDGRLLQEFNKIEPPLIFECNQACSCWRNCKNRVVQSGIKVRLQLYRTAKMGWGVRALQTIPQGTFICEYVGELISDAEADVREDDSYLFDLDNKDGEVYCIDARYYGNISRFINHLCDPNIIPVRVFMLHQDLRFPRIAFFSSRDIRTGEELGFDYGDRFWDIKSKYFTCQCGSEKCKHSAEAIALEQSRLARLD
#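 Using a bead-based AlphaScreen, monomethylated H3K9 product from 2 h room-temperature reactions (G9a 20 nM, peptide 500 nM, SAM 20 uM) was detected with 0.5 ug/mL rabbit anti-H3K9me1 antibody.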
# Tau fibril FP: qHTS for Inhibitors of Tau Fibril Formation, Fluorescence Polarization; K18 P301L tau heparin fibrillization, Alexa594 FP, 6 h; AID 1468, 2008; Microtubule-associated protein tau (Homo sapiens), P10636; 0.39% of 280,000 active; Potency, µM (titrated, usually from 57.7 µM), most hits filed as inhibitors; also: nearly all actives have a fitted effect of over 55% in size
#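 K18 P301L tau (15 uM unlabeled/0.24 uM Alexa 594-labeled, final) + compound + heparin 20 uM final; 100 mM NaOAc pH 7; 6 hr 37 C; ThT 30 uM final added, 1 hr RT; FP ex 555/em 632 nm.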
# Tau fluor counter: Counterscreen qHTS for Inhibitors of Tau Fibril Formation, Fluorescence Polarization. tau K18 P301L Alexa594 fluorescence, heparin fibrillization. Potency, µM (top dose mostly 57.7 µM). 0.93% of 280,000 active. AID 1463, 2008; also: nearly all actives have a fitted effect of over 55% in size
#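 Human tau K18 P301L (15 uM unlabeled, 0.24 uM Alexa 594-labeled) in 100 mM sodium acetate pH 7 with 20 uM heparin, 6 hr at 37 C. ThT 30 uM added, 1 hr ambient; Alexa 594 FP and total fluorescence read at 555/632 nm.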
# Coupling enz: qHTS Assay for Inhibitors of Fructose-1,6-bisphosphate Aldolase from Giardia Lamblia: Coupling assay counterscreen | coupling enzyme system counterscreen, AmpLite Red fluorescence | activity change, negative = inhibition, % at 58.2 µM, hits read low | AID 2472, 2010 | 0.67% of 290,000 active; in the data active = activity change below about -30%
#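 Compounds tested against the coupling enzymes alone at 57.5 uM final; readout was AmpLite Red fluorescence (525/598 nm) after 20 min at RT.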
# Sfp inh: qHTS Assay for Inhibitors of Bacillus subtilis Sfp phosphopantetheinyl transferase (PPTase); 4'-phosphopantetheinyl transferase ffp (Bacillus subtilis), Q9F4F7; Biochemical Sfp PPTase activity, qHTS; Potency, µM, usual class: inhibitors; 3.5% of 310,000 active; AID 1490, 2009;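 also: the enzyme is Sfp with the accession as filed and its product quenches rhodamine fluorescence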
#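 After 15 min at room temperature with compound, 15 nM Sfp received 5 uM rhodamine-CoA plus 12.5 uM BHQ-2-ybbR (50 mM Hepes pH 7.6, 10 mM MgCl2). Rate came from the fluorescence difference over 30 min, ex 525/em 598 nm.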
# Numbers stand for hits; - = inactive; ? = inconclusive; . = no result given; [ ] = another dose, or the depositor's remark. Hits are enriched below; roughly 11% of the tested compounds scored in any of these assays. Unless noted, calls follow the shape of the dose curve; as a rule, active = well fitted curve in the direction sought with a large enough effect; inconclusive = small, poorly fitted or top-dose-only effect, or another doubt; inactive = no such curve, though single readings can be large; an effect the other way counts as inactive or inconclusive.
SMILES,Tau ThT inhib,G9a block,Tau fibril FP,Tau fluor counter,Coupling enz,Sfp inh
CN(C)[C@@H]1C(=O)C(C(=O)NCN2CCCC2)=C(O)[C@@]2(O)C(=O)C3=C(O)c4c(O)cccc4[C@@](C)(O)C3CC12 (some centres undefined),14µM,3.2µM,?,?,-39,50µM
CC1Oc2ccccc2N(Cc2ccc(F)cc2)C1=O (centres undefined),.,-,.,.,-,-
N#C/C(=C\c1ccco1)C(=O)Nc1cccc2ncccc12,-,50µM,-,-,-,-
CCCCN(Cc1cc2cc(C)ccc2[nH]c1=O)C(=O)c1ccccn1,-,-,-,-,-,-
O=C(NCCNC(=O)c1ccco1)c1ccco1,.,-,.,.,-,-
OC1CCN(C(=S)Nc2ccc(Nc3ccccc3)cc2)CC1,?,?,-,-,-,18µM
O=S(=O)(c1ccccc1)N1CCN(S(=O)(=O)c2ccc(F)cc2)CC1,.,-[0.501 µM],.,.,-,-
O=c1c(-c2cc(F)cc(F)c2)nc2cncnc2n1-c1ccccc1,.,-[0.501 µM],.,.,-,-
Cc1nc2ccc(S(=O)(=O)N(C)CC(=O)NCc3ccc(N(C)C)cc3)cc2s1,.,50µM,.,.,.,-
O=C(COC(=O)CN1C(=O)C2CCCCC2C1=O)NNC(=O)c1ccc(Cl)cc1 (centres undefined),.,-,.,.,.,.
Cc1cc2nnc(SC3CCCCN(C(=O)c4ccc(F)cc4)C3=O)n2c2ccccc12 (centres undefined),-,39.8µM,-,-,-,-
C(=N\NC1=Nc2cccc3cccc1c23)/c1cccnc1,2.8µM,?,-,-,-,?
COc1ccc(N2CCN(C(=O)NC(=O)c3ccc(Cl)cc3)CC2)cc1,.,?,.,.,.,-
O=C(Nc1cc(N2CCOCC2)ncn1)NC1(C(F)(F)F)Oc2ccccc2O1,-,2.24µM,-,-,-,-
COc1ccc(-c2cc3ncc(C(=O)c4cc([N+](=O)[O-])ccc4O)cn3n2)cc1,7.1µM,-,-,-,.,.
CCn1c(C)cc2c(c1=O)C(c1ccncc1)C(C#N)=C(N)O2 (centres undefined),-,40µM,-,-,-,-
O=C1C=C(Nc2ccccc2C(=O)O)c2ccccc2C1=O,.,.,?,?,-49,-
O=C(NC(=S)NCc1ccccc1)c1cccnc1,-,-,-,-,-,-
CCC(=O)Nc1ccc(N2CCC(C)CC2)cc1,-,8.91µM,-,-,-,-
COc1ccc(CNC(=O)CSc2cccc3cccnc23)cc1,.,.,-,-,-,-
C=C(Nc1ccc(OC)cc1)C(=O)OC,-,.,?,-,-,-
CCN(CC(=O)Nc1ccc(NC(C)=O)cc1)C(=O)c1cccnc1Sc1ccc(C)c(C)c1,.,50.1µM,.,.,.,.
COc1ccc(CNc2nc(NCc3ccc(OC)cc3)n(C(=O)c3ccncc3)n2)cc1,?,.,-,-,-,-
COc1ccc(CCNC(=O)C(=O)NCC(c2ccco2)S(=O)(=O)c2ccc(F)cc2)cc1 (centres undefined),-,-,-,-,.,.
Cc1c(C)n(CC(O)CNCCO)c2ccccc12 (centres undefined),-,8.91µM,-,-,-,-
SMILES,Tau ThT inhib,G9a block,Tau fibril FP,Tau fluor counter,Coupling enz,Sfp inh
Cc1cccc(-n2ncc3c(NNC(=O)c4ccccc4Cl)ncnc32)c1,?,-,?,-,.,.
CCCCCn1c(CCNC(=O)c2cccc(C)c2)nc2ccccc21,-,-,-,-,.,.
Cc1noc(NS(=O)(=O)c2ccc(NC(=O)/C=C/c3ccc(Br)cc3)cc2)c1C,.,?,.,.,.,-
COc1ccccc1C(=O)N1CCN(C2CCN(Cc3ccccc3)CC2)CC1,-,10µM,-,-,-,-
CCN(CC)c1ccc2c(Cl)c(Br)c(=O)oc2c1,-,-[0.0925 µM],-,?,-,56.2µM
COc1ccc(S(=O)(=O)N2CCN(CC(=O)c3ccc(O)c(O)c3)CC2)cc1,.,28.2µM,.,.,.,44.7µM
C=CCn1c(-c2cccn(Cc3ccc(Cl)cc3)c2=O)n[nH]c1=S,-,4.5µM,-,-,-,-
CC(C)(C)NC(=O)COc1ccccc1C#N,-,-,-,-,-,-
Cc1nc(-c2ccccc2)sc1-c1ccc(SCC(=O)NCc2ccccc2Cl)nn1,-,-,-,-,.,.
CCOc1ccc(OCC(=O)Nc2ccccc2N2CCCC2)cc1,.,50µM,.,.,.,.
Nc1ccccc1Nc1nc2ccccc2[nH]1,.,89µM,.,.,-,-
CN(C(=O)CSc1nc(-c2ccc(C(C)(C)C)cc2)c(C#N)c(=O)[nH]1)C1CCCCC1,.,44.7µM,.,.,-,-
COCc1c(C(=O)N/N=C\c2ccccn2)nnn1-c1nonc1N,.,0.79µM,.,.,-,56µM
N#CC(c1ccccc1)N(CCCCl)C(=O)c1ccccc1 (centres undefined),-,45µM,-,-,-,-
Cc1ccc(-c2c(C#N)c(N)nc3c2CCCCC3)o1,-,79µM,-,-,-,50µM
CCN1CCN(C2=C(NS(=O)(=O)c3ccccc3)C(=O)c3ccccc3C2=O)CC1,.,-[0.0925 µM],.,.,.,-
O=C1C=C(Nc2ccccc2)C(=O)c2ccccc21,?,14µM,-,-,-,-
Nc1c(CC(=O)O)cccc1C(=O)c1ccc(Br)cc1,.,-,.,.,.,-
CCCNC(=S)Nc1ccccc1,-,-[2.33 µM],-,-,-,-
